What follows are binders tested against EPS15 121-215, P42566.
EPS15 121-215, P42566, sequence (P42566 121-215): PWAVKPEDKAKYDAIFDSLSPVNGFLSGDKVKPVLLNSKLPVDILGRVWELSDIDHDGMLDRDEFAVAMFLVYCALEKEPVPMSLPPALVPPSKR

Selected by phage display, active:
TPSEAERWLEEVSQVA [NUMBL, Q9Y6R0] confidence 3
LNPFEVLQIDPEVTDE [DNAJC8, O75937] confidence 3
NPFSAAPAATTVVQTH [SAP130, Q9H0E3] confidence 3
GLNPFGDSTHAAAAAA [ZIC3, O60481] confidence 2
GNPFMGVSATAVSSSS [CHD8, Q9HCK8] confidence 2
QGRPVSVWDVLFSSYL [EPPK1, P58107] confidence 3
NPFSVSNPNPLLPSPA [RBM20, Q5T481] confidence 2
SNPFMTGAPTGQFPTG [AGFG1, P52594] confidence 3
VNPFAQETLFVGNDQV [TMEM108, Q6UXF1] confidence 3
DSPGLNASNPFTQLER [DLGAP5, Q15398] confidence 2
LNQGNPFIATSGPGHL [CHD7, Q9P2D1] confidence 2
TPLMNPFRLENVTVSE [TMEM114, B3SHH9] confidence 4
NPFNSSKLPEGHSSQQ [SYTL2, Q9HCH5] confidence 2
EFGPENPFRTQQMAAP [CDC40, O60508] confidence 4
NPFLPYISDTGTTPPE [DRAM1, Q8N682] confidence 4
NPFSVHTATAVPSGKI [POLA1, P09884] confidence 3
NPFVPSMPAAPPTLPL [DENND1A, Q8TEH3] confidence 2
NPFLVAAQDSETDYVT [RTN4, Q9NQC3] confidence 2
NPFTTLTDRELEEYRR [ADD1, P35611] confidence 3
LNPFLTKSSGDVHLSI [PICALM, Q13492] confidence 4
DVGLGINPFADGMGAF [ZIC1, Q15915] confidence 3
ELTGEKFLEMANPNVA [MACF1, Q9UPN3] confidence 2
GGNPFASVGSSSSSGE [UBQLN2, Q9UHD9] confidence 2
NPFLNGNVPVMPSLDE [SH3BP4, Q9P0V3] confidence 4
DMESDIRSWELFLSNV [TTC3, P53804] confidence 2
QSWLSATLSLATDTMR [MYO18B, Q8IUG5] confidence 2

These binders were tested against KEAP1 321-609, Q14145.
KEAP1 321-609, Q14145, sequence (Q14145 321-609): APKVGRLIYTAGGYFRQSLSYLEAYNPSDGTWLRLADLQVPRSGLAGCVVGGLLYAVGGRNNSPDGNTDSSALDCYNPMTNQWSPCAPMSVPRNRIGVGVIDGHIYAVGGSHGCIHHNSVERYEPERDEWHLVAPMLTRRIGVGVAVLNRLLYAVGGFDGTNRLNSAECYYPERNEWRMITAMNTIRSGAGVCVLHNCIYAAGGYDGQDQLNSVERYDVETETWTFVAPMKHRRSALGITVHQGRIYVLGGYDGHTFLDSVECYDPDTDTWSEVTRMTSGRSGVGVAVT

Selected by phage display, active:
VEKDKVTGETRVLSST [PALM, O75781] confidence 2
TTWLHPVTGEAVVTGH [PLEKHA5, Q9HAU0] confidence 2
FALEYEADSGEVTSVI [C2orf68, Q2NKX9] confidence 2
GGIIDPSTGERFPVTD [PLEC, Q15149] confidence 4
REHNPESGEEVVTLLE [ZBED9, Q6R2W3] confidence 2
